Screening results as filed in PubChem BioAssay.
HCV inhibitor – qHTS Assay for Inhibitors of Hepatitis C Virus (HCV) | Huh7.5.1 HCVcc-Cre infection, luciferase reporter, 44 h | Potency, µM (series often up to 41.8 µM), without a hit: at the top dose activity change, negative = inhibition, usual class: inhibitors | actives 3.4% (n = 340,000); note: potency is the fitted concentration of half-maximal effect; % is set by controls: 0 for no effect and ±100 for the full control effect
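A cell-based infection assay in which seeded cells (1,000 per well) receive test compound after 4 h, are inoculated with HCVcc-Cre at approximately 0.5 moi, and are incubated 44 h before luminescence detection.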
Shiga toxin inh – A qHTS for Small Molecule Inhibitors of Shiga Toxin. Vero cells, Shiga toxin protein synthesis inhibition reporter. inhibition, % at 38.7 µM. actives 9.2% (n = 290,000); in the data active = inhibition mostly above about 28%, no sharp cut-off; inactive = mostly below about 43%; note: 0% is about no effect
Pf growth 96h – Primary qHTS for delayed death inhibitors of the malarial parasite plastid, 96 hour incubation | P. falciparum luciferase reporter growth, 96 h | Potency, µM (series often up to 28.7 µM), inactives show top-dose activity change, negative = inhibition, usual class: inhibitors | actives 6.9% (n = 320,000) | AID 504834, 2011; note: potency is the fitted concentration of half-maximal effect; % is set by controls: 0 for no effect and ±100 for the full control effect
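Plates of compound plus infected erythrocytes (2% hematocrit, 0.05% parasitemia final) incubate 96 hours, 37 C, 5% CO2. Detection reagent added; reduced luminescence from the parasites' luciferase reporter flags inhibition.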
Cycloheximide cs – Cycloheximide Counterscreen for Small Molecule Inhibitors of Shiga Toxin; max response, %; cell reporter, cycloheximide protein synthesis inhibition counterscreen; AID 2314, 2010; actives 12% (n = 300,000); in the data active = max response mostly above about 13%, no sharp cut-off; inactive = mostly below about 14%; note: read at 38.3 µM for the half of the compounds with a filed dose; 0% is about no effect
AMA1-RON2 inh – qHTS for Inhibitors of AMA1-RON; Towards Development of Antimalarial Drug Lead: Primary Screen; actives 0.2% (n = 360,000); AlphaScreen AMA1-biotinylated RON2 peptide binding; Potency, µM (highest dose often 58.2 µM), for inactives: top-dose activity change, negative = inhibition, most hits filed as inhibitors; Plasmodium falciparum AMA1 (3D7) - RON2 peptide interaction; AID 720542, 2013;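 note: potency is the fitted concentration of half-maximal effect; 0% = vehicle wells and -100% = peptide control; nearly all actives have a fitted effect of over 45% in size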
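AMA1 (3D7) with his tag at 25 nM final met compounds first, then biotinylated RON2 peptide at 25 nM; detection used donor plus acceptor beads, 10 µg/mL apiece, read by AlphaScreen after 30 min at room temperature.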
Pf growth 48h – Primary qHTS for delayed death inhibitors of the malarial parasite plastid, 48 hour incubation; P. falciparum luciferase growth in erythrocytes, 48 h; Potency, µM (series often up to 28.7 µM), for the others: at the highest dose activity change, negative = inhibition, most hits filed as inhibitors; actives 5.9% (n = 310,000); AID 504832, 2011; note: potency is the fitted concentration of half-maximal effect; % is set by controls: 0 for no effect and ±100 for the full control effect
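First compound was added to culture medium, then infected red cells at 0.1% parasitemia and 2% hematocrit (final). After incubation at 37 C under 5% CO2, luciferase detection reagent was dispensed and light output recorded.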
* hit, by the source's call; u = inconclusive; x = not tested or not shown. Hits are enriched below; roughly 21% of the tested compounds scored in any of these assays. Unless noted, calls come from the whole dose curve; as a rule, active = well fitted curve in the direction sought with a large enough effect; inconclusive = small, poorly fitted or top-dose-only effect, or another doubt; inactive = no such curve, though single readings can be large; an effect the other way counts as inactive or inconclusive.

SMILES | HCV inhibitor | Shiga toxin inh | Pf growth 96h | Cycloheximide cs | AMA1-RON2 inh | Pf growth 48h
COc1cc(C(C(=O)NC2CCCCC2)N(Cc2cccs2)C(=O)Cc2c[nH]c3ccccc23)cc(OC)c1OC (configuration not stated) | u | -3.7 | 8.28µM* | 0.5 | -5.7% | 9.28µM*
COc1ccccc1OCc1cc(C(=O)N2CC3C[C@@H]4CC2C[C@H](C3)C4)no1 | -21.1% | 75.6* | 11.9% | 50.8* | -7.9% | u
C(=N\Nc1ccccc1)/c1ccc(N2CCOCC2)cc1 | u | 69.4* | 105.6% | 48.5* | -8.9% | -26.0%
C/C(=N\Nc1nc2ccccc2[nH]1)c1ccc2c(c1)OCO2 | u | 65.0* | u | 35.5* | 12.0% | u
C/C(=N/NC(=O)c1ccncc1)c1ccc(NC(=O)c2ccccc2)cc1 | -23.6% | 22.2 | u | 8.8 | 29.2% | 41.9%
CN(Cc1ccccn1)C(=O)c1cc(COc2ccc(F)cc2Cl)on1 | x | x | x | x | -4.2% | x
COc1ccc(NC(=O)N2CCN(C(=O)Nc3ccc(OC)cc3)CC2)cc1 | 8.3% | 0.5 | -11.2% | -2.6 | 0.0% | -28.0%
CCOC(=O)C1=C(N)OC2=C(C(=O)CC(C)(C)C2)C1c1ccc(C)s1 (configuration not stated) | -7.2% | 89.2* | 0.0% | 26.5* | -15.1% | -7.8%
CCCc1nnc(NC(=O)CSc2nc3ccccc3[nH]2)s1 | -3.4% | 44.0* | 48.2% | 19.2* | -3.3% | 28.8%
Cc1cc(OCC(=O)Nc2ncn[nH]2)ccc1Cl | 0.1% | x | 1.85µM* | x | 68.2% | 88.2%
N#Cc1ccccc1S(=O)(=O)N1CCN(CC(O)COc2ccccc2F)CC1 (configuration not stated) | 4.4% | 2.9 | u | -5.9 | -29.2% | 7.5%
Cc1ccc(Cn2c(=N)c(C#N)cc3c(=O)n4cccc(C)c4nc32)cc1 | x | -15.4 | 14.7µM* | -0.9 | x | 9.8%
O=c1c(-c2ccc(Br)cc2)coc2c(CN3CCCCC3)c(O)ccc12 | 6.5% | -4.5 | 2.33µM* | -1.0 | -5.6% | 1.65µM*
COc1ccc(C2/C=C\CN(C(=O)C3CC3)CC(=O)N2Cc2ccc(F)cc2)cc1 (configuration not stated) | -1.2% | 53.1 | 54.1% | 33.5 | 0.8% | 35.1%
O=C(CN1C(=O)NC2(CCCC2)C1=O)Nc1nc(-c2ccc(F)c(F)c2)cs1 | 3.98µM* | x | u | x | 3.6% | u
O=C(NCC1CCCCC1)C1(CC2CC(c3cccc(Br)c3)=NO2)CCNCC1 (configuration not stated) | u | 13.9 | u | -8.1 | 6.0% | -64.3%
CCOC(=O)N1CCN(C(=O)c2oc3ccc(S(=O)(=O)N4CCCCCC4)cc3c2C)CC1 | u | -4.2 | u | 2.2 | -6.4% | 11.7µM*
O=C(NCCCN1CCN(Cc2ccccc2)CC1)C1CCN(c2nnc(-n3cccc3)s2)CC1 | u | 25.6 | 63.3% | 3.2 | -5.7% | u
c1ccc(CN2CCCC3(CCCN(Cc4nc(CC5CC5)no4)C3)C2)cc1 (configuration not stated) | 10.5% | -7.8 | 283.4% | 0.9 | 10.1% | -10.7%
CCCCn1c(C)csc1=Nc1cccnc1 | 6.1% | 8.8 | u | -2.9 | -9.4% | -0.6%
